Source: PubChem BioAssay
GLS inhibitor – blocks human kidney-isoform glutaminase activity; GLS enzymatic activity, qHTS titration; 0.21% of 410,000 active; O94925; Potency, µM (series often up to 45.5 µM), without a hit: at the highest dose activity change, negative = inhibition, hits mostly inhibitors; note: % is set by controls: 0 for no effect and ±100 for the full control effect
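Assay buffer: 45 mM KH2PO4 pH 8.2, 0.02% Tween-20. hKGA acts on L-glutamine (1 mM solution added); product glutamate is reported by an oxidase/peroxidase Amplex Red coupling, with fluorescence taken at baseline and 30 min.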
GRP78 ERSR act – induces the endoplasmic reticulum stress response in human glioma cells | U87-MG GRP78 promoter luciferase reporter, 16 h | Potency, µM, without a hit: at the top dose activation, actives largely listed as activators | 0.02% of 420,000 active | AID 602332; note: series mostly up to about 76 µM; % of control where 0% means no effect; nearly all actives have a fitted effect of over 35% in size
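Stably transfected U87-MG human glioma cells carrying a GRP78-based luminescent sensor were seeded at 1000 cells/well, pin-dosed with compounds and incubated 16 h. Luciferase reagent was then added, and end-point luminescence was read after 10 min at room temperature.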
ALOX12 inh – ALOX12 (human) lipoxygenase inhibition; P18054; purified 12hLO, xylenol orange hydroperoxide absorbance; Potency, µM (series often up to 108 µM), inactives show top-dose activity change, negative = inhibition, usual class: inhibitors; 1.1% of 580,000 active; AID 1671190; note: % is set by controls: 0 for no effect and ±100 for the full control effect
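Hydroperoxide product was detected by ferrous iron/xylenol orange as the 573 to 405 nm absorbance ratio. Arachidonic acid at 40 uM (final) was turned over for 30 min at room temperature by 150 nM human 12hLO, pH 7.0 Hepes buffer, after 15 min compound preincubation.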
GLP-1R agonist – activates the human GLP-1 receptor. HEK293 GLP-1R CRE-luciferase, luminescence, 4-6 h; cells express a hypersensitive GLP-1R form. Potency, µM (titrated, usually from 45.6 µM), inactives show top-dose activation, hits mostly activators. 0.007% of 380,000 active; note: % of control where 0% means no effect
PTHR1 ag – activates the human parathyroid hormone receptor PTHR1 | Q03431 | HEK293 GP2 PTHR1 cells, GloSensor cAMP luminescence, 1 h | Potency, µM (series often up to 115 µM), without a hit: at the top dose activation, usual class: activators | 0.075% of 410,000 active; note: nearly all actives have a fitted effect of over 55% in size
Target sequence (Q03431 whole entry, looked up): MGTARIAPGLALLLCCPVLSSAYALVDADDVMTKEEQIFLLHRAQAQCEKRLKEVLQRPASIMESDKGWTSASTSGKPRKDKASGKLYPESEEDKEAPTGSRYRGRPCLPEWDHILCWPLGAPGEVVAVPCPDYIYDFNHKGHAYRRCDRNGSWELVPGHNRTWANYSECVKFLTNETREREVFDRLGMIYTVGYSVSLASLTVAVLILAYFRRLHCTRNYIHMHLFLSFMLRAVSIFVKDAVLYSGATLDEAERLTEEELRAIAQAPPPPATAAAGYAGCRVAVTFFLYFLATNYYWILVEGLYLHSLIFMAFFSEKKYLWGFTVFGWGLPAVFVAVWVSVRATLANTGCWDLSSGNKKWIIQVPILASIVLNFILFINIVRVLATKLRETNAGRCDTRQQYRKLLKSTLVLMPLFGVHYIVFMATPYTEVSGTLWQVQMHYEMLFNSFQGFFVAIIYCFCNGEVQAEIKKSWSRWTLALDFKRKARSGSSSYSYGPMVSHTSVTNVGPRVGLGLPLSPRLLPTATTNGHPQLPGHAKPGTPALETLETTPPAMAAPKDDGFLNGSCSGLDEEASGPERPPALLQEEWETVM
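HEK-293-derived GP2 cells expressing PTHR1 and a GloSensor cAMP reporter, 3,000/well, plated overnight, given luciferin plus IBMX (each 0.5 mM as added) for 1 h at 37 °C, then compound for 1 h at 37 °C. Luminescence was read after 15 min at room temperature.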
GLP-1R inv ag – GLP-1 receptor (human) inverse agonism; 1.6% of 410,000 active; HEK293 GLP-1R CRE-luciferase, luminescence, 24 h; GLP-1R form is constitutively active; P43220; Potency, µM (doses to about 38.3 µM), without a hit: top-dose activity change, negative = inhibition, usual class: inhibitors; note: % is set by controls: 0 for no effect and ±100 for the full control effect; nearly all actives have a fitted effect of over 55% in size
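Using stably transfected HEK293 (constitutively active GLP-1R, cAMP-luciferase reporter), compounds were incubated 24 hr and luciferase measured by luminescence.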
An asterisk follows results filed as active; i = inactive; ? = inconclusive; . = no result shown; [ ] = another dose, or the depositor's remark. Only some compounds are listed: those with a hit (about 2.3% of all), similar ones and a draw of the others. Calls come from the whole dose curve; as a rule, active = well fitted curve in the direction sought with a large enough effect; inconclusive = small, poorly fitted or top-dose-only effect, or another doubt; inactive = no such curve, though single readings can be large; an effect the other way counts as inactive or inconclusive. Potency is the fitted concentration of half-maximal effect.

SMILES	GLS inhibitor	GRP78 ERSR act	ALOX12 inh	GLP-1R agonist	PTHR1 ag	GLP-1R inv ag
Cc1ccc(C(=O)OCC(=O)NCc2cccc(Cl)c2)cc1S(=O)(=O)N1CCCCC1	2%	0%	-31%	7%	-10%	5µM*
Cc1ccsc1/C=C/C(=O)c1cc2ccccc2o1	.	.	12%	.	.	.
N/C(=N\OC(=O)c1ccc(Cl)cc1Cl)c1ccccn1	1%	-14%	-16%	-5%	-38%	5.6µM*
CCN(CC)c1ccc(NC(=O)c2c(C)nn(-c3ccc(F)cc3)c2-n2cccc2)c(C)c1	13%	-5%	-47%	1%	-36%	5µM*
COc1ccc(C(CNC(=O)c2cc3c(s2)CCC(C)C3)N2CCCC2)cc1 (configuration not stated)	-4%	-4%	0%	6%	-11%	?
O=c1c2ccccc2sn1-c1ccc(S(=O)(=O)N2CCCC2)cc1	?	2%	-78%	0%	-6%[57.5 µM]	6%
CC(NC(=O)c1cccs1)c1ccc(Cl)cc1 (configuration not stated)	13%	-2%	20%	4%	i	?
Cc1cncc2cccc(S(=O)(=O)N3CCCN(C(=O)CN)C[C@@H]3C)c12	.	.	4.3µM*	.	.	.
Cc1ccc(NC(=O)CSc2nnc(Cc3csc(C)n3)o2)cc1	-4%	5%	25%	6%	-11%	10%
COc1cccc(N=Nc2c(N)[nH]n3c(=O)cc(-c4ccccc4)nc23)c1	-1%	-1%	22%	-10%	-28%	5%
CCCC(C)C(=O)Nc1nc(C)c(-c2csc(Nc3ccccc3OC)n2)s1 (configuration not stated)	0%	-2%	45µM*	-5%	6%	2%
COc1cccc(NC(=O)Nc2cccc(C(=O)O)c2)c1	-23%	-12%	-4%	-3%	-34%	2µM*
CC(C)CCCNC(=O)NC(C)c1ccc(C#N)cc1 (configuration not stated)	.	.	-18%	.	.	.
CCn1cnc2c1c(=O)n(CC(=O)N1CCN(C)CC1)c(=O)n2Cc1ccccc1	.	.	4%	.	.	.
CC(C)C(NC(=O)Cc1n[nH]c(=O)c2ccccc12)c1ccc(C(C)(C)C)cc1 (configuration not stated)	.	.	0%	.	.	.
Cc1cccc(NC(=S)NCC(C)CSc2ccc(Cl)cc2)c1 (configuration not stated)	-2%	-6%	32µM*	-7%	-26%	?
CC(C)Cn1c(-c2ccco2)n[nH]c1=S	-14%	-4%	10µM*	-11%	i	-7%
O=C(O)c1cc(O)c2c(c1)[C@H]([C@H]1c3cc(C(=O)O)cc(O)c3C(=O)c3c(O[C@@H]4O[C@H](CO)[C@@H](O)[C@H](O)[C@H]4O)cccc31)c1cccc(OC3O[C@H](CO)[C@@H](O)[C@H](O)[C@H]3O)c1C2=O (some centres not stated)	?	-6%	?	-4%	-49%	-10%
O=C(/C=C/c1ccccc1)CC(O)(c1ccccc1)C(F)(F)C(F)F (configuration not stated)	3%	11µM*	6%	-22%	-28%	?
O=C(Nc1ccc(OC(F)F)c(Cl)c1)Nc1ccc2c(c1)OCO2	2%	-4%	1%	-12%	-49%	?
COC(=O)COc1ccc2c(c1)oc(=O)c1ccccc12	.	.	-113%	.	.	.
S=C(NCCSc1ccc(Cl)cc1)NC1CCCC1	.	.	28µM*	.	.	.
Cc1ccc(C(OCC(O)CNC(C)c2ccccc2)c2ccccc2)cc1 (configuration not stated)	13%	-15%	?	3%	-19%	?
CCOC(=O)c1ccc(NC(=O)CCc2c(C)nc3c(c(C)nn3C(C)(C)C)c2C)cc1	2%	-4%	-16%	-6%	-23%	7.9µM*
Nc1nc(N)c(N=Nc2ccc(Cl)cc2)c(=O)[nH]1	7%	3%	?	-1%	-29%	9%
COc1cc(/C=C/C(=O)c2ccc(F)cc2)cc(OC)c1OC	-4%	?	76%	-27%	-48%	-19%[0.307 µM]
Cc1ccc(Sc2ncccc2C(=O)O)cc1	6%	-2%	-12%	-8%	i	2%
COc1ccccc1NC(=O)c1c(-n2cnnn2)sc(C)c1C	.	.	36%	.	.	.
Cc1[nH]nc2c1-c1nc3ccccc3nc1C(C)(C)C2	-4%	-1%	0%	10%	28µM*	2%
